The list is not random: actives were taken first. Their share in the collection is about 2%.
NR2F2 inh = NR2F2 (human) inhibition, primary screen; P24468; HEK293T NGFI-A luciferase reporter, luminescence; inhibition, % at 8.6 µM; 370,000 tested, 0.7% active; AID 686940;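 active = inhibition above a per-plate cutoff, mean inhibition of test wells between control levels plus 3 SD, cut at about 38% in these data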;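 note: cells cotransfected with COUP-TFII expression vector driving the NGFI-A reporter; 0% = median of COUP-TF2 test wells and 100% = reporter-only cells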
Target sequence (P24468 whole entry, looked up): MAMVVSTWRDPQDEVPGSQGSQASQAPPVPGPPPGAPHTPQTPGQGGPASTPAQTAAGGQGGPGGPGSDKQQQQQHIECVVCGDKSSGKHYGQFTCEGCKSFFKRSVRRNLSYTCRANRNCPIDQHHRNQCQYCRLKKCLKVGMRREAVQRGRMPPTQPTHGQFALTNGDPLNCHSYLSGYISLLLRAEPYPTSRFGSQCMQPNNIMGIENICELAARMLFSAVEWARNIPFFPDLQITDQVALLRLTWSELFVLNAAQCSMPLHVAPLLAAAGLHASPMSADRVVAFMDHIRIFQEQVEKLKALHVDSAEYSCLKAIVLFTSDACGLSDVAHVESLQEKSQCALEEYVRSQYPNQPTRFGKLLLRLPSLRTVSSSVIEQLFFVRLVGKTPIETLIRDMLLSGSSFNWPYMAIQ
Gli-Sufu antag = blocks Gli-Sufu signaling in a luciferase reporter; 340,000 tested, 0.74% active; Sufu-KO-LIGHT fibroblasts, Gli luciferase reporter luminescence; inhibition, % at 5 µM; AID 588413;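 active = inhibition above about 55%, limit read from the data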;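 note: 0% = DMSO-treated cells and 100% = wells with medium but no cells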
Jurkat NFkB inh = lowers PMA/ionomycin-induced NF-kB signal in Jurkat cells | PMA/ionomycin-induced NF-kB luciferase reporter, luminescence | inhibition, % at 4 µM | 330,000 tested, 0.53% active | AID 435003; in the data active = inhibition above about 50%
GalR3 antagonist = blocks the human galanin receptor 3 | O60755 | HEK293 GalR3-CNG cAMP membrane potential fluorescence; galR3 body fused to GalR1 C-terminus | inhibition, % at 3 µM | 360,000 tested, 0.44% active | AID 651719;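 active = inhibition above the screen-wide average plus 3 SD, cut at about 13% in these data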;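 note: forskolin and galanin both at EC90 stimulate the cells; cAMP rise reported by CNG channel membrane potential dye signal; 0% = forskolin plus galanin with DMSO and 100% = forskolin alone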
697 NFkB inh = lowers PMA/ionomycin-induced NF-kB signal in 697 B cells; 697 B-cell NF-kB luciferase reporter, 16 h; inhibition, % at 4 µM; 330,000 tested, 0.33% active; in the data active = inhibition above about 35%
697 NFkB conf = inhibitors of the PMA/ionomycin-induced NF-kB reporter in 697 B cells, retest; 2,000 tested, 35% active; inhibition, % at 4 µM; shares compounds with 697 NFkB inh; 697 B-cell NF-kB luciferase, 16 h; in the data active = inhibition mostly above about 28%, no sharp cut-off; inactive = mostly below about 22%
* hit, by the source's call; i = inactive; . = no result shown.

SMILES	NR2F2 inh	Gli-Sufu antag	Jurkat NFkB inh	GalR3 antagonist	697 NFkB inh	697 NFkB conf
O=C(O)CCc1nn2c3ccccc3n(Cc3ccccc3F)c2nc1=O	-4	-5	-20	-1	41*	-11
O=c1c2cc3cc(Cl)ccc3nc2ncn1Cc1ccc(Oc2ccccc2)cc1	23	.	.	.	.	.
Cc1ccc(-c2nc3ncccn3c2NC(=O)c2cccc(C)c2)cc1	1	.	.	.	.	.
Cc1ccc2c(c1)C1CS(=O)(=O)N(CC(C)C)C(=O)N1C2 (stereo not given)	-26	.	.	.	.	.
CC(C)(C)C(=O)Nc1sc(-c2ccccc2)cc1C(=O)O	-81	-28	-20	4	i	i
COc1ccc(C(=O)N[C@H]2CC[C@@]34CCCN3C(=O)CCC[C@H]4[C@H]2C)cc1	6	.	.	.	.	.
CN1/C(=C\C(=O)CSc2nnc(N)s2)C(C)(C)c2ccccc21	-7	25	8	-4	2	.
COc1cccc(-c2nc(-c3ccccc3)no2)c1	-64	-113	-142	-4	-279	-270
CCN1C(=O)c2cccc3c(S(=O)(=O)NCC4CCCO4)ccc1c23 (stereo not given)	-49	17	1	-5	37*	59*
Cc1nn(-c2ccc(N3CCCCC3)nn2)c(C)c1CCC(=O)Nc1ccccc1F	-3	-30	-38	-8	51*	48*
Cc1ccc2nc(Cl)c(/C=N/Nc3ccc(C(=O)O)cc3)cc2c1	-50	-148	-144	7	-490	-383
C#CCNC(=O)C[C@H]1C[C@@]2(C(=O)OC)C(=C[C@H](C(C)C)O[C@@H]2C2CC2)N(Cc2cccc3ccccc23)C1=O	7	.	.	.	.	.
COC(=O)CCS(=O)(=O)c1nc(-c2ccccc2)cc(C(F)(F)F)n1	.	-4	15	.	-32	.
CCOC(=O)[C@@]12CCCC3=C1N(CCC3)C(=O)[C@H]2CC(=O)NCCCCc1ccccc1	6	.	.	.	.	.
Cc1noc(C)c1-c1ccc2ncnc(NCC3CCCCN3C)c2c1 (stereo not given)	-102	23	-20	-8	36*	26
COc1ccc2cc(-c3cc(C(=O)O)c4ccccc4n3)ccc2c1	-58	-121	-19	-4	-344	-351
O=C(c1ccc(N2CCCCC2)c([N+](=O)[O-])c1)N1CCOCC1	1	1	21	-5	3	.
Cc1noc(COc2ccccc2OCC(N)=O)c1Cl	-2	23	-3	0	38*	25
COc1ccc(C(=O)Nc2ccc3ccccc3n2)c(OC)c1OC	-20	-11	-134	0	-435	-442
O=[N+]([O-])c1ccc(/C=C/c2ccc3ccccc3n2)cc1	-49	-117	-120	-3	-259	-362
Cc1ccc(C(=O)OCC(=O)N(CC(C)C)c2c(N)n(Cc3ccccc3)c(=O)[nH]c2=O)o1	-2	6	16	-2	40*	26*
CC(C)CN(C(=O)COC(=O)C12CC3CC(CC(C3)C1)C2)c1c(N)n(Cc2ccccc2)c(=O)[nH]c1=O	2	31	14	-6	50*	52*
NC(=O)c1c(N)[nH]c(C(=O)c2ccccc2)c1-c1cccc2ccccc12	-7	.	.	.	.	.
O=C1c2ccccc2C(=O)C1c1ccc2ccccc2n1	-43	-53	-56	-2	-253	-381
COc1ccc(C(CCOC(=O)Oc2ccccc2)c2cc(OC)cc(OC)c2)cc1 (stereo not given)	-9	.	.	.	.	.
SMILES	NR2F2 inh	Gli-Sufu antag	Jurkat NFkB inh	GalR3 antagonist	697 NFkB inh	697 NFkB conf
COc1ccc(-n2c(SCC(=O)NCC3CCCO3)nnc2-c2ccncc2)cc1 (stereo not given)	-15	.	.	.	.	.
Cc1ccc(-n2c(Cc3cccs3)nnc2SCc2ccc(Br)cc2)cc1	2	.	.	.	.	.
COc1cc(C(=O)Nc2cc(C)c(OCC(=O)N3CCOCC3)c(C)c2)cc(OC)c1OC	-17	-4	5	4	36*	32*
COc1ccc(-c2cc(C(=O)N/N=C/c3sccc3C)c3ccccc3n2)c(OC)c1	-18	4	-23	4	-275	-21
Fc1ccc(C(c2nnnn2Cc2ccco2)N2CCN(C3CCCCC3)CC2)cc1 (stereo not given)	-5	8	-2	-6	36*	0
O=C(CC1CCCCC1)Nc1nc2ccccc2s1	-42	-81	-106	-2	-182	.
CC(C)(CSc1ncccn1)NS(=O)(=O)c1ccccc1	8	0	3	-4	39*	6
C[C@H]1[C@@H](OC(=O)NCc2ccco2)CC[C@@]23CCCN2C(=O)CCC[C@@H]13	0	.	.	.	.	.
C(=N\Nc1nc2ccccc2[nH]1)/c1cccc2nccnc12	5	6	5	0	-341	-110
CS(=O)(=O)N(CC(=O)N1CCCCCC1)c1ccc(Cl)cc1	13	12	-5	-1	-13	.
Cn1c(-c2ccccc2)cc2onc(-c3ccccc3)c2c1=O	-9	-25	-66	-2	-325	-360
Fc1ccccc1-c1nc(-c2ccccc2)no1	-48	-107	-120	-6	-272	-227
CCN(CC)C(=O)CC[C@@H]1CC[C@]2(CCCN(S(C)(=O)=O)C2)O1	-8	.	.	.	.	.
COc1ccc(-c2noc(N3CCC(C(=O)Nc4cccc(OC)c4)CC3)n2)cc1	6	-13	20	.	42*	34*
O=C(Nc1cnn(Cc2ccc(F)cc2)c1)c1cc(-c2ccco2)on1	16	0	-9	-6	41*	-10
Cc1cc(N2CCN(C(=O)Oc3ccc(C(F)(F)F)cc3)CC2)c2ccccc2n1	33	.	.	.	.	.
CCc1c(C(=O)C(C)O)c2n3c1CCC[C@@H]3CC2 (stereo not given in full)	-21	.	.	.	.	.
CCCCCCCCN1C(=O)[C@@H](CC(=O)NCCCN2CCCC2=O)C[C@@]2(C(=O)OC)C1=C[C@H](C(C)C)O[C@@H]2C1CC1	10	.	.	.	.	.
C=CCN1C(=O)[C@H](CC(=O)NCc2cccc(C(F)(F)F)c2)[C@@]2(C(=O)OCC)CCCC=C12	-1	.	.	.	.	.
Cc1ccc(OCC(=O)NCCCNC(=O)c2ccccn2)cc1	-5	-7	-13	1	-11	.
CC(C)c1cc(C(=O)NC2CCCc3c2cnn3-c2ccccc2F)no1 (stereo not given)	4	25	-20	0	-438	i
CCC(=O)N[C@H]1C[C@@H]2O[C@@H](CO)CC[C@@H]2O[C@@H]1CCc1ccc(-c2cccc(OC)c2)cc1	-13	.	.	.	.	.
O=C1c2ccccc2C(=O)C1c1nccc2ccccc12	-29	19	-43	-3	-321	-271
C[C@@H]1C[C@@H]2OC(=O)[C@]3(C)[C@H]2[C@@H](OC3(C)O)[C@]2(C)C(=O)C=C[C@H]12 (stereo not given in full)	-25	8	10	0	-46	.
Cc1c(/C=N/NC(=O)c2cccs2)c2ccccc2n1Cc1ccccc1Cl	-14	-21	-46	4	i	3
Cc1ccc(C)c(NC(=O)C2CCCN2S(=O)(=O)c2cccc3cccnc23)c1 (stereo not given)	17	.	.	.	.	.
CC(C)c1nc(N(C)S(C)(=O)=O)nc(-c2ccc(F)cc2)c1/C=C/[C@H](O)C[C@@H](O)CC(=O)O	-7	.	.	.	.	.
CC(=O)c1ccc(NC(=O)c2cnn3ccccc23)cc1	-2	4	0	.	36*	17
